Unmarked numbers belong to inactive results. Active and inactive are the calls of the source. Calls follow the shape of the full dose curve.
The compounds below were run against Estrogen receptor (Homo sapiens) (UniProt P03372) (assay: qHTS assay to identify small molecule agonists of the estrogen receptor alpha (ER-alpha) signaling pathway in the presence of an antagonist (AID 1259383; also: nearly all actives have a fitted effect of over 15% in size; as to activation: top concentration of the series differs between compounds)). Details: VM7Luc4E2 cells, ERE-luciferase, +ICI-182,780, 22 h; series mostly up to 92.4 µM; activation: at the top concentration.
Sequence of Estrogen receptor (Homo sapiens) (P03372 whole entry, looked up): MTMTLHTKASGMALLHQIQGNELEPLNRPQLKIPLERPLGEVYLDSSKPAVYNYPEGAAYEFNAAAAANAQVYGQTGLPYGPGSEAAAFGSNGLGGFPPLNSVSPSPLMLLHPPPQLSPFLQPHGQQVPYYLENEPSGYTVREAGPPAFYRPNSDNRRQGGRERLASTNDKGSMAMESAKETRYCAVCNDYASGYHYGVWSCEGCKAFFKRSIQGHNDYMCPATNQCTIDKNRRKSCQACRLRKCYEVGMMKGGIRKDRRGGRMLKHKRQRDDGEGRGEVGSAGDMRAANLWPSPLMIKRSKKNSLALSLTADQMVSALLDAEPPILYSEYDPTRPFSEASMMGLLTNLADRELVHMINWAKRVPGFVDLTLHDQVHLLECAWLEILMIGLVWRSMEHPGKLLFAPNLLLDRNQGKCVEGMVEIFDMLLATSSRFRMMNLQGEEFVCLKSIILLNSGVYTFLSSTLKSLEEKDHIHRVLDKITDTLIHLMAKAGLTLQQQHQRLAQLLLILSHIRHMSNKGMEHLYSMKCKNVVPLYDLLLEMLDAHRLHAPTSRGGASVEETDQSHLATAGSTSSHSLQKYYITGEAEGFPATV
Source text: National Center for Advancing Translational Sciences [NCATS] NIH Chemical Genomics Center [NCGC] U.S. Environmental Protection Agency [EPA] National Institutes of Environmental Health Sciences [NIEHS] National Toxicology Program [NTP] Assay overview: Estrogen receptor (ER), a member of nuclear hormone receptor plays an important role in development, metabolic homeostasis and reproduction. Two subtypes of ER, ER-alpha and ER-beta, have similar expression patterns with some uniqueness in both types. Endocrine disrupting chemicals (EDCs) and their interactions with steroid hormone receptors like ER causes disruption of normal endocrine function. Therefore, it is important to understand the effect of environmental chemicals in ER signaling pathway. For identifying ER agonists, VM7Luc4E2 cell line has been used in the current assay. VM7Luc4E2 cell line (provided by Denison MS, University of California) endogenously expresses full-length ER-alpha and is stably transfected with a plasmid containing four estrogen responsive elements (ERE) upstream of a luciferase reporter gene. This current screening for measuring luciferase reporter gene activity using VM7Luc4E2 cells against Tox21 10K library collection is a confirmation study on agonist mode screening in presence of ER-antagonist (ICI-182,780) at 10.0nM final concentration.
Assay Protocol Summary: VM7Luc4E2 cells were cultured in phenol red free assay medium containing 10% charcoal stripped FBS for 5 days prior to the assay. The cells were dispensed at 4,000 cells in 4uL of assay medium per well into white wall/solid-bottom 1536-well plates (Corning Life Sciences, Corning, NY) using a Multidrop Combi (Thermo Fisher Scientific Inc., Waltham, MA) dispenser. After the assay plates were incubated at 37C and 5% CO2 for 24hr, 1uL of 10.0nM (final concentration) ICI-182,780 or assay buffer was added using two separate tips of Flying Reagent Dispenser (FRD, Aurora Discovery, San Diego, CA). Then 23nL of compounds dissolved in DMSO at 15 concentrations and positive controls or DMSO only was transferred to the assay plates by a Pintool station (Wako, San Diego, CA). The assay plates were incubated at 37C and 5% CO2 for 22hr. For luciferase read, 4uL/well ONE-Glo reagent (Promega Corporation, Madison, WI) was added to each well using FRD and after 30min incubation at room temperature, luminescence signal was measured on ViewLux plate reader (PerkinElmer, Shelton, CT).
% is scaled to controls: 0 for no effect and ±100 for the full control effect; potency is read from the fitted curve at half-maximal effect.

SMILES | activation | Potency
CCCCOCCOC(=O)c1cccnc1 | -0.727% [at 42.5 µM] | –
CC1=CC[C@@H]2C[C@H]1C2(C)C | -0.899% [at 19 µM] | –
CC(C)(C)S | -1.09% | –
O=c1[nH][nH]c(=O)c2cc([N+](=O)[O-])ccc12 | -0.336% | –
CC(C)N=C=NC(C)C | -0.133% | –
CC1C(C)(C)C2=C(C(=O)CCC2)C1(C)C (stereo not given) | -1.85% | –
c1ccc2sc(SSc3nc4ccccc4s3)nc2c1 | 2.07% [at 19 µM] | –
O=P(O)(O)Oc1ccccc1 | 1.05% | –
O=C(/C=C/c1ccc([N+](=O)[O-])cc1)c1ccccc1 | 3.36% | –
Nc1cccc2c(N)cccc12 | -13.7% | –
COc1ccc(-c2cc(C(F)F)nn2-c2ccc(S(N)(=O)=O)cc2)cc1F | -1.43% [at 42.5 µM] | –
FC(F)(F)C(F)(F)C(F)(F)C(F)(F)CCI | 0.285% [at 42.5 µM] | –
CC(C)C(O)C(C)(C)CO (stereo not given) | 4.93% | –
CCOC(=O)N1CCC(Nc2ccc(Cl)cc2N)CC1 | -0.474% [at 42.5 µM] | –
COc1ccc(C(=O)NCc2ccc(OCCN(C)C)cc2)cc1OC | -2.9% [at 42.5 µM] | –
CCSC(=O)N(CC)CC | -0.0319% | –
CCCCCCCC(=O)Oc1c(Br)cc(C#N)cc1Br | 3.13% | –
CO[C@@H]1[C@@H](OC)[C@H](C)[C@@](O)(CC(=O)O)O[C@H]1[C@H](C)[C@H]1O[C@@]2(CC[C@@](C)([C@H]3CC[C@@](C)([C@@H]4O[C@@H]([C@H]5O[C@](C)(O)[C@H](C)C[C@@H]5C)C[C@@H]4OC4C[C@H](OC)[C@@H](OC)[C@H](C)O4)O3)O2)C[C@H](O)[C@H]1C (stereo not given in full) | -2.91% [at 42.5 µM] | –
CC(CCc1ccc(O)cc1)NCCc1ccc(O)c(O)c1 (stereo not given) | 0.693% [at 42.5 µM] | –
CC(C)(C)NCC(O)COc1cccc2c1C[C@H](O)[C@H](O)C2 (stereo not given in full) | -0.163% [at 42.5 µM] | –

SMILES | activation | Potency
O=NN(CCCl)C(=O)NCCCl | 0.471% [at 42.5 µM] | –
CC(C)(O)CCc1ccccc1 | -0.252% | –
COc1cc(NCc2ccc3nc(N)nc(N)c3c2C)cc(OC)c1OC | -0.41% [at 42.5 µM] | –
CCC(C)(C)C(=O)O | -0.0196% | –
CCCCCCC(O)CCOC(C)=O (stereo not given) | -0.561% [at 240 µM] | –
CC1CCCC(=O)C1=O (stereo not given) | -1.11% | –
CC12CC3CC(C)(C1)CC(N)(C3)C2 | 0.518% [at 42.5 µM] | –
C=C(C)C(=O)OCCC(F)(F)C(F)(F)C(F)(F)C(F)(F)C(F)(F)C(F)(F)F | -2.38% | –
O=C(O)c1cccc(C[C@@H]2COc3ccc(OCc4nc5cc(F)ccc5s4)cc3[C@@H]2O)c1 | 3.04% | –
Cc1ccc(N(CCO)CCO)cc1 | 0.185% | –
COC(OC)OC | -2.48% | –
CC(C)COC(=O)COc1cc(Cl)c(Cl)cc1Cl | -1.72% | –
Cc1ccc2c(c1[N+](=O)[O-])C(=O)c1ccccc1C2=O | – | 3.37 µM (active)
COc1ccc(CCN(C)CCCN2CCc3cc(OC)c(OC)cc3CC2=O)cc1OC | -0.209% [at 42.5 µM] | –
Cc1cccc2sc(N)nc12 | 0.462% | –
C[C@@H]1C[C@H]2[C@@H]3CCC4=CC(=O)C=C[C@]4(C)[C@@]3(F)[C@@H](O)C[C@]2(C)[C@@]1(O)C(=O)COP(=O)(O)O | 2.23% | –
Nc1ccc(NC(=O)c2ccc(N)cc2)cc1 | -6.87% | –
CCC(Cl)CC(Cl)C(Cl)C(Cl)C(Cl)C(C)Cl (stereo not given) | 11.4% [at 19 µM] | –
O=C1NC(=O)c2cccc3cccc1c23 | 1.39% | –
CNc1c2c(nn1C)CCCC2 | -0.315% [at 42.5 µM] | –

Source: PubChem BioAssay (Tox21)
